Screening results: PubChem BioAssay, several laboratories
ATG4B inh – ATG4B protease inhibitors, primary screen, biochemical, fluorescence, uHTS; Cysteine protease ATG4B (Homo sapiens), Q9Y4P1; ATG4B cleavage of LC3-PLA2, NBD-HPC fluorescence, 1 h; inhibition, % at 8.33 µM; 340,000 tested, 0.51% active; AID 504462, 2011; in the data active means inhibition above about 40%
Target sequence (Q9Y4P1 whole entry, looked up): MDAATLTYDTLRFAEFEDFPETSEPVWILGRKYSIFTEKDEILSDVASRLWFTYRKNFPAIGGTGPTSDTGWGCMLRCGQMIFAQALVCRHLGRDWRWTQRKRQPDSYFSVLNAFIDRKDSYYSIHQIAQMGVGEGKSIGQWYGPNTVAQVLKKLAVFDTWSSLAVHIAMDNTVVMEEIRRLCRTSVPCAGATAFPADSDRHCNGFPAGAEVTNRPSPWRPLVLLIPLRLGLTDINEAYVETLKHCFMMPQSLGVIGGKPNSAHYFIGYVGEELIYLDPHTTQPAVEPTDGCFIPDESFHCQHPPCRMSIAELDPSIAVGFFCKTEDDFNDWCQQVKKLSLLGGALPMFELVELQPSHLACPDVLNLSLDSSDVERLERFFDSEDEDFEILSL
SUMO Mot1 rescue – yeast Mot1-301 growth rescue at high temperature, primary screen, SUMOylation pathway inhibitor project, S. cerevisiae, ATP luminescence, 38.5C. 320,000 tested, 1% active. growth rescue, % at 18.8 µM. S. cerevisiae Mot1-301 growth rescue; percent above DMSO median, 100 means doubled;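 active means every valid replicate shows activation above 250% relative to neutral control wells; inactive means the rest, any valid replicate at or below 250%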;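 further: OY570 slx delta 5 strain wells were the positive control but not used for scaling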
AI-2 QS mod – Vibrio harveyi AI-2 quorum sensing modulators, primary screen, JMH597 strain, luminescence/OD600 ratio. Vibrio harveyi JMH597 AI-2 luminescence/OD600 ratio, 9 h; active compounds read low; strain lacks LuxN and CqsS sensors; 0 = neutral-control median. activity change, % at 7.5 µM. 300,000 tested, 0.4% active; in the data active means activity change below about -75%, passing the limit was not always enough;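 further: luminescence divided by OD600 gain over 9 h not by final OD600 alone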
Efflux pump mplx – inhibitors of Candida efflux pumps in yeast, primary screen, S. cerevisiae, Nile Red, multiplex; S. cerevisiae Candida pump triplex; inhibition, % at 10 µM; 330,000 tested, 0.44% active;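 active means plate passing quality check with inhibition over a set limit, or well fluorescence over plate mean plus 4 SD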;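 further: Nile Red retained in pooled yeast measured as flow cytometry median fluorescence; 0% = buffer negative control and 100% = Enniatin B positive control; higher means more Nile Red kept so more efflux inhibition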
V-ATPase pHluor – regulators of yeast V-ATPase proton pumping, primary screen, pHLuorin cytosolic pH fluorescence; S. cerevisiae; response, % at 10 µM; 350,000 tested, 0.37% active; in the data active means response mostly above about 7.3%, no sharp cut-off; inactive means mostly below about 5.4%; further: actives read high
Yeast Mot1 SUMO – growth restoration of Mot1-301 yeast on galactose, dose response, SUMO pathway inhibitor project, whole organism, S. cerevisiae, ATP luminescence, cherry-picked samples; shares compounds with SUMO Mot1 rescue; AID 493004, 2010; 2,300 tested, under 10 active; S. cerevisiae Mot1-301 galactose growth, 24 h; -100 = growth of slx-deleted rescue strain; growth activity, percent, % at 42 µM;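 active means Signal drops as the depositor expects, and the fitted half-maximal dose is no more than ten times the top valid tested dose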;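 further: more negative values mean stronger growth rescue toward the control strain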
Active calls of the source: *; . = no result given; + = active, no number; [ ] = dose if it differs, or a comment. Hits are enriched below; roughly 2.5% of the tested compounds scored in any of these assays.

SMILES	ATG4B inh	SUMO Mot1 rescue	AI-2 QS mod	Efflux pump mplx	V-ATPase pHluor	Yeast Mot1 SUMO
CCc1ccc(-n2c(Cc3ccccc3)n[nH]c2=S)cc1	4.8	888.8*	-5.3	0.3	4.9	1.7
COc1ccccc1N1CCN(C(=O)c2ccc(-c3ccccc3)cc2)CC1	1.3	+	-14.1	-0.6	4.5	-0.1
CC(C)[N+]1(C)[C@@H]2CC[C@@H]1CC(OC(=O)C(CO)c1ccccc1)C2 (stereo not given in full)	1.6	371.2*	.	-0.1	4.5	0.0
CC1=CC(=O)C(C(C)=Nc2ccccc2[N+](=O)[O-])C(=O)O1 (stereo not given)	-4.4	.	.	.	-1.1	.
COc1ccc(N2CCN(C(=O)c3ccc(S(=O)(=O)N4CCCC4)cc3)CC2)cc1	-9.6	-6.2	34.0	0.1	-5.2	.
CCOC(=O)c1ccc(NC(=S)NCCCN2CCOCC2)cc1	-1.6	621.6*	24.6	0.1	-1.5	0.4
CCC(=O)Nc1ccc(S(=O)(=O)NC[C@H]2O[C@@H](n3cc(C)c(=O)[nH]c3=O)C[C@@H]2O)cc1	.	.	.	.	-0.7	.
Cc1cccc2nc(COc3ccc4ccccc4c3Br)cn12	26.3	728.5*	4.1	0.4	-2.4	-1.0
COc1cccc(/C=N/n2cnc3ccccc32)c1OC	-10.3	406.4*	17.6	0.5	-1.1	-0.9
Cc1nc2ccccc2n(CC(=O)Nc2cc(Cl)cc(Cl)c2)c1=O	-1.0	+	19.1	-0.1	2.8	0.8
CCOc1ccc(CCNC(=O)COC(=O)COc2ccc(C(C)=O)cc2)cc1OCC	-10.2	+	32.8	0.2	0.0	-1.2
Cc1cc(NC(=O)CCC(=O)N(CC(=O)NCC2CCCO2)Cc2ccc(F)cc2)no1 (stereo not given)	7.2	39.7	4.0	-0.1	-1.4	.
CCN(CC)S(=O)(=O)c1ccc(NC(=O)C(C)N(c2ccccc2)S(C)(=O)=O)cc1 (stereo not given)	-13.7	+	-33.9	-0.2	10.1	0.3
CC(=O)Nc1ccc(S(=O)(=O)N(C)CC(=O)OCC(=O)Nc2cc(C)on2)cc1	-41.9	21.0	.	0.0	-3.8	.
COC(=O)COc1ccc(S(=O)(=O)NCc2ccc3c(c2)OCO3)cc1C	-5.3	6.1	8.2	0.0	-7.0	.
COC(=O)C1C2C=CC3(CN(Cc4ccco4)C(=O)C13)O2 (stereo not given)	5.4	2.8	5.0	-0.1	3.6	.
O=C(CCC1CCCC1)NNC(=O)c1cc2ccccc2cc1O	25.2	243.8	25.9	-0.1	5.5	.
COc1cc(C(=O)Nc2cc(Cl)ccc2C)c(-n2cnnn2)cc1OC	-5.0	11.3	36.6	-0.1	0.8	.
O=C(NCc1nc2ncc(Br)cc2[nH]1)c1ccccc1	-5.3	-0.5	-5.4	-0.1	-0.5	.
O[C@@H]1CN(C2CCCCC2)CC[C@H]1N1CCN(CCc2ccccc2)CC1	18.5	-21.7	7.4	0.2	-0.6	.
CCOc1ccc(CCNC(=O)COC(=O)c2cccc(OC)c2O)cc1OCC	-0.6	540.6*	5.6	0.1	6.4	0.1
CC1(C)S[C@@H]2C(C(=O)OCc3ccccc3)NC(=O)N2C1C(=O)OCc1ccccc1 (stereo not given in full)	11.2	-3.1	1.6	-0.1	5.6	.
CC(=O)Nc1cccc(OCC(=O)NS(=O)(=O)c2ccc(C)cc2)c1	16.1	845.9*	13.2	0.5	1.4	-0.6
O=C(O)C1CC=C(Cl)CC1C(=O)NC1CCCCC1 (stereo not given)	-1.6	20.8	13.4	0.0	-0.1	.
COc1ccc(NC(=O)Nc2ccc(OC)cc2)cc1	-3.8	391.5*	1.3	-0.1	-62.3	0.1
Cc1ccccc1NC(=O)C(C)SCc1ccccc1 (stereo not given)	1.4	161.6	-5.6	-0.1	7.2	.
Cn1c(=O)[nH]c(=O)c2c1nc(NCCN)n2CCOc1ccccc1	-15.1	460.6*	31.9	0.2	-0.6	-0.7
CC1CC(C)CN(C(=O)c2cccc(N3C(=O)c4ccccc4C3=O)c2)C1 (stereo not given)	38.9	2.8	.	0.1	-2.3	.
CCCCC(O)(c1ccc(F)cc1)C(CN1CCOCC1)c1ccc(Cl)cc1 (stereo not given)	-7.9	536.5*	7.5	-0.1	0.9	-0.3[21 µM]
